Test results taken from the supplement of paper PMC6555819.

Each sequence was assayed on VDR:RXRa (NR concentration 270 nM, RXRa partner concentration 90 nM) (assay: PBM binding z-score (relative to random genomic background probes); higher = stronger binding; sequences stand for … in GC…GCGATTGACAGCGTAGAATGAAGG).
Method: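 Protein-binding microarray (Agilent 4x180K custom design, double-stranded 60-nt probes: 5' GC cap, 34-nt variable region, 24-nt constant primer region; full probe sequence given). Purified or IVT nuclear receptor:RXRα heterodimers (3:1 NR:RXRα, mostly 270:90 nM) or homodimers were incubated for 1 h in PBS with 2% milk and no ligand, then detected with Alexa488 antibodies. Fluorescence from o1-orientation probes (~5 replicates averaged) was converted to z-scores against 500 random hg19 background probes. Variable regions are seed direct-repeat (DR0–DR5) sites, all their single-nucleotide variants and half-site ablations.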
With TAGCCTAGGTCATGCGGGCCAGTTTAGTGTCGGC the PBM binding z-score was 2.97. For CCTACTAGGCCAAAAAGGTCATTGATGCCGATAA, the PBM binding z-score was 5.16. TCTGCTAGTTCAGTTGGTCAGCTAACGAGCTGCC showed a PBM binding z-score of -0.158. Work on TGTAGTTGGTCAAAGGTCACACACTCGAAATGCG yielded a PBM binding z-score of 5.19. Sequence CCTACTGGGCAAAGGTCATTGATCAGTCAAAGCA has a PBM binding z-score of 4.36. TCTGCTAGGTCAACGATGGTCAGCAAATCTGCTA showed a PBM binding z-score of 1.64. In the case of TCATGTAGGTAATACAGGTGAAAGTCGGCATCTA, the PBM binding z-score is reported as 0.207. With TGAATGAGGTTATAAGATCAGGGAGCGTTGCAAA the PBM binding z-score was 0.606. Sequence CCTACTGGGCCATCAGGACATTGATATCAACGTT has a PBM binding z-score of -0.324. CGTCCAAGGTCAAAGAGGTCAGTGAATGCCGAGT gave a PBM binding z-score of 7.77. TCTCGGAGGGCACGAAAGGTCAGAGCTCGACATC showed a PBM binding z-score of 4.66. GCTGCTAGATCAGGTTGGTCAGCTAACGGGTACG showed a PBM binding z-score of -0.639. In the case of TCATATAGATAATACAGGTGAAAGTCGGCATCTA, the PBM binding z-score is reported as 1.17. With ATCTCTAGGTAACTAGTTCAGTGAAAGAGAGGAC the PBM binding z-score was 0.369. For CCTACTGGCCCAAGGTCATTGATCAGTCAAAGCA, the PBM binding z-score was 3.26. In the case of CCTACTTGGTCAAGGTCACACACGCTATAGGTAC, the PBM binding z-score is reported as 3.97. TCGAGAAGGTTACCAATGGGGCATTCAGCTTTCT gave a PBM binding z-score of 0.778. CCTGACGGGTCAAGGTTATAGCACGGGTGGTACG showed a PBM binding z-score of 2.74. Sequence CCTCGGAGGACAGAAGGTCGGAGCTGTCCGCTTT has a PBM binding z-score of -0.398. Work on CGTCAAAGTTTAACTAAGGTAACGTAAAGCACGC yielded a PBM binding z-score of 0.861. CCTACTGGGCCATCAAGTCATTGATATCAACGTT showed a PBM binding z-score of -0.0971. For CTCGAAAGGTCGTTTGAGGTGAGTATACGGATAA, the PBM binding z-score was 4.84. With ATCGAAAGGTCGTGAGGTTAGTATACAGAAAGGC the PBM binding z-score was 4.66. AGTCAAAGTTCATCTATGTAACGTAAGATATGCT gave a PBM binding z-score of 4.75. Sequence TCTACTAGGTCAGTTGGTCAGCTAACGAGCTGCC has a PBM binding z-score of 0.701. With ATCTCTCGGTAAGACTCAGTTCAGTGAAGAACGC the PBM binding z-score was 0.848. Sequence GCATTTAGGTAATACAAGGTGAAAGTCCGATTGT has a PBM binding z-score of 0.176. Sequence TCGGGTAGGTTAGGGGCATTCAGAATGGCGTCGA has a PBM binding z-score of 1.57. CCAACTAGGTCATCCAGGACAGTGAATACATTGA was tested, and the PBM binding z-score was 4.58. With CTACCAAGGTGAACAAGATCGTTGATTACTATTC the PBM binding z-score was 1.31. With AATAAAGGGTCACTAGGCCAGAGTAGGTACGAAT the PBM binding z-score was 4.04. TCTCGGAGGACACGAAGGTCATAGCTTTCCAGAG showed a PBM binding z-score of 4.04. With GCTTGTAGATCAAGGTTATGAAAGACTAAGCTAA the PBM binding z-score was 0.325. AGATGTAGGTTATCGGGTCATTCAGTTTGCGCAT gave a PBM binding z-score of 5.35. CCTAGCAGGCCAATCTGGATCACTCAAGGCTTGA gave a PBM binding z-score of -0.611. With GCATATAGGTAATACAAGTTGAAAGTCCGATTGT the PBM binding z-score was 0.409. Sequence ACTAGCAGGCCAAATTTGGGTCACTCAAACAAAG has a PBM binding z-score of 0.734. Work on ACTATTAGTTGAGATGAGGGCAACCGATAGGTTG yielded a PBM binding z-score of 0.654. In the case of CCGACTGGGGCAGGAAGGTTACCATACCATCCGG, the PBM binding z-score is reported as 0.235. With GGACCGAGGGCAAAGTTGATAGCATCTGTCGACG the PBM binding z-score was 0.837.
